# Only a selection was taken, and hits are over-represented in it overall.
# Pf Dd2 growth: inhibitors of Plasmodium falciparum Dd2 growth. P. falciparum Dd2 growth, SYBR Green, 72 h. Potency, µM (highest dose often 28.9 µM), actives largely listed as inhibitors. 120,000 tested, 4.3% active. AID 1347417; active means well fitted inhibition curve with a large enough effect; further: nearly all actives have a fitted effect of over 65% in size
#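 Readout: SYBR Green fluorescence, 485 nm excitation, 535 nm emission, after ~16 h lysis at 37C. Before that, Dd2-infected red cells (2.5% hematocrit) grew 72 h with compound, 29 uM top final concentration.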
# Numbers stand for hits; 0 = inactive; [ ] = another dose, or the depositor's remark.
SMILES,Pf Dd2 growth
O=C(NCCCn1ccnn1)c1cccc(S(=O)(=O)N2CCOCC2)c1,0
Nc1ncccc1CN1CCN(C(=O)CO)CC(C(=O)O)C1 (centres undefined),0
O=C(NC1CC(=O)N(c2ccc(Cl)cc2)C1)c1ccc(S(=O)(=O)N2CCOCC2)cc1 (centres undefined),0
CN(CC1CCOC1)C(=O)C1CCCC1 (centres undefined),0[5.79 µM]
CCc1noc(-c2cn(C3CCN(C(=O)COc4ccc(F)cc4)C3)nn2)n1 (centres undefined),0
Cc1ccc(N2CCC(NC(=O)c3ccc(C#N)cc3)C2=O)cc1C (centres undefined),0
CCC1=NS(=O)(=O)c2cc(NC(=O)C3CC3)ccc2N1CCOC,0
COc1ccc(-n2c(C)nnc2SCc2nc(-c3ccc(OC)c(OC)c3)no2)cc1,0
CC(C)(Oc1nn(CCN2CCOCC2)c2ccccc12)C(=O)NCc1ccncc1,0
COc1ccc(/C=C/C(=O)Nc2cccc(F)c2)cc1,0
COc1ccccc1C(=O)N1CCCN(C)c2ccccc21,0
COc1cc2c(cc1OC)C(CNC(=O)CC(C)C)N(C(=O)Nc1cccc(F)c1)CC2 (centres undefined),0
CCc1nnc2n1N(C(C)=O)C(c1ccc(C(C)(C)C)cc1)=C(C(C)=O)S2,3.2µM
COc1ccc(Cl)cc1C(=O)NCC(c1ccc(N(C)C)cc1)N1CCOCC1 (centres undefined),0[5.79 µM]
CCn1ncc(N2CCC(NC(=O)c3sccc3C)CC2)cc1=O,0
CN(C)c1ccc(CNC(=O)C2CCN(S(=O)(=O)c3ccc4c(c3)oc(=O)n4C)CC2)cc1,0
CCOc1ccccc1NC(=O)c1c(NC(=O)c2ccccc2C)sc2c1CCC(C)C2 (centres undefined),0
CC(C)(C)C(=O)N1CCC(OC2CCN(Cc3ccccc3)CC2)CC1,0
CC(C)CNC(=O)c1cc(C2CC2)nc2onc(C3CCCNC3)c12 (centres undefined),0
COc1ccc(-c2noc(-c3cccn3CC(=O)N3CCN(c4ccccc4F)CC3)n2)cc1F,2.5µM
COc1cccc(-c2cnc([C@@H]3COCCN3Cc3ccccc3)[nH]2)c1,11.2µM
Cn1ccnc1C(=O)N1CCC(C2CCN(S(C)(=O)=O)CC2)C1 (centres undefined),0
CCOC(=O)C1=C(C)N=C2SC=C(CC(=O)NCCc3cccs3)N2C1c1ccccc1F (centres undefined),0
O=C(NC1CCCN(c2cc(-c3ccc(F)cc3)[nH]n2)C1)c1ccoc1 (centres undefined),0
CC1=NS(=O)(=O)N(C)C=C1C(=O)OCc1nc(-c2cccs2)no1,0
SMILES,Pf Dd2 growth
O=C(NCc1ccco1)C1COC2(CCN(C(=O)c3ccc(F)cc3)CC2)N1C(=O)c1ccccc1 (centres undefined),0
CN(C)CCN(C)CC[C@H]1CN(C(=O)Cc2ccccc2)CC[C@H]1CC(=O)O,0
COC(=O)Cc1c(C)c2ccc3c(c2oc1=O)CN(Cc1ccccc1Cl)CO3,7.1µM
Cn1c(=O)c2c(-c3ccccc3Cl)n(-c3cc(Cl)ccc3O)cc2n(C)c1=O,7.94µM
COc1cccc(CC(=O)N2CCCN(S(C)(=O)=O)C(c3ccccc3)CC(=O)NCC2)c1 (centres undefined),0
CCCNC(=O)N1CCCCCCN(C)C(=O)CC1,0
Cc1ccccc1CN1C(=O)c2ccccc2Sc2ccc(C(=O)O)cc21,0
COc1cccc(CN2C(=O)OC3(CCN(Cc4ccncc4)CC3)C2(C)c2cccnc2)c1 (centres undefined),0
CN(CC1CCOC1)C(=O)Nc1cccc(Br)c1 (centres undefined),0
CN1C(=O)c2ccccc2Sc2ccc(NC(=O)NCc3ccc(Cl)cc3)cc21,0
CCOc1ccccc1C(=O)Nc1ccc2nc3c(c(Nc4ccc(OC)c(OC)c4)c2c1)CCCC3,1.1µM
Cc1cc(C)nc(-n2nc(C)c3c2N(C)C(=O)CC3c2ccc(Cl)cc2)n1 (centres undefined),0
O=C(O)CCC1CCCN(S(=O)(=O)c2ccc(F)cc2)C1 (centres undefined),0
COC(=O)c1ccc(NC(=O)N2CCCC(CN3CCOCC3)CC2)cc1 (centres undefined),0
CN1Cc2ncnc(N3CCN(Cc4ccccc4)CC3)c2CN(C2CCC2)C1=O,0
COCCN1CC(CO)C2(CCN(C(=O)Cc3ccccc3OC)CC2)C1 (centres undefined),0
Fc1ccc(F)c(CN2CCC(Oc3ccccc3-c3nc(C4CCOCC4)no3)C2)c1 (centres undefined),4.5µM
Cc1ccsc1CN1CCCCCNC(=O)CC1c1ccccc1 (centres undefined),7.1µM
Cc1ccc(-c2cn3c(n2)N(C(=O)c2cnn4cccnc24)CCC3)cc1,0
Cc1[nH]ncc1C(=O)N[C@@H]1CN(S(C)(=O)=O)C[C@H]1CN(C)C,0
CC(C)=CCN1CCCC2(Cc3ccccc3CNC2=O)C1 (centres undefined),10µM
CC(C)CNC(=O)c1cc(C2CC2)nc2c1c(C1CCCN1)nn2-c1ccccc1 (centres undefined),4.5µM
O=C(CCc1c[nH]c2ccccc12)NC1CCN(c2ccc(=O)[nH]n2)CC1,0
Cc1ccccc1-c1cnc2[nH]cc(CC(=O)NC3CC3)c2c1,0
CCOC(=O)c1[nH]c2c(c1Cc1ccccc1OC)C(=O)CC(c1ccccc1)C2 (centres undefined),11.2µM
SMILES,Pf Dd2 growth
Cc1cc(C)cc(OCC(=O)c2ccc3c(c2)N(CC(=O)N2CCOCC2)C(=O)CO3)c1,0
O=C(c1ccccc1OCC1CCCN(C2CCCC2)C1)N1CCCC1 (centres undefined),0
CCOC(=O)c1cc(-c2ccccc2)n(CCC(=O)Nc2cc(C)cc(C)c2)c1C,3.16µM
CC(c1cccs1)N(C)Cc1cccc2ccccc12 (centres undefined),12.6µM
Cc1ccc(C2=NC3(CCN(C(=O)Cc4ccccc4C)CC3)ON2)cc1,0
CCOc1ccc(NC(=O)c2c(NC(=O)c3ccco3)sc3c2CCC(C(C)(C)C)C3)cc1 (centres undefined),10µM
CCCCN(C)CCNC(=O)C1CCN(c2nc3ccc(CC)cc3s2)CC1,10µM
Cc1ccc(S(=O)(=O)c2cn(C)c3cc(N4CCCC4)c(F)cc3c2=O)c(C)c1,10µM
Cc1noc(C)c1-c1nccc2c(=O)cc(-c3cccnc3)oc12,0
CCOCCOC1CCN(C(=O)Nc2ccc(OC)cc2)CC1,0
O=C(NCC(F)(F)F)C1CCCN(c2nc3ncccc3o2)C1 (centres undefined),0
CCOc1cc(C2c3c(oc4cc(C)cc(C)c4c3=O)C(=O)N2CCO)ccc1O (centres undefined),0
COc1ccc(CNC(=O)C2CCc3nc(N4CCN(C(C)=O)CC4)sc3C2)cc1 (centres undefined),0
O=C(c1ccc(F)cc1F)N1CCC2(CC1)N=C(c1ccc(Cl)cc1)NO2,0
O=C(CC1CCOC2(CCN(Cc3cccc(F)c3)CC2)C1)NC1CC1 (centres undefined),0
CNCCN1C(=O)CC[C@H]2CN(C(=O)N3CCOCC3)CC[C@H]21,0
C[C@@]1(O)CCN(Cc2ccc(C#N)cc2)C[C@H]1N1CCCC1,0[5.79 µM]
CC(=O)N1CCCc2ccc(NS(=O)(=O)c3ccc(C)c(C)c3)cc21,0
CCn1nccc1C(=O)N1CC(Oc2ccc(-c3nc(-c4ccccc4)no3)cc2)C1,0[5.79 µM]
CC(C)CNC(=O)Cc1cccn1-c1ccc(F)cc1,0
COc1ccc(Cn2c(C3CCN(C(=O)c4ccc(OC)c(F)c4)CC3)n[nH]c2=O)cc1,0
O=C1CC(c2ccccc2)N(Cc2ccncc2)CCCN(C(=O)c2ccsc2)CCN1 (centres undefined),5.6µM
O=C(N1CCCC(c2nn[nH]n2)C1)C1(c2ccccc2)CC1 (centres undefined),0
O=C(Cc1cccc(F)c1)NCc1nnc2c(-c3nc(C4CC4)no3)cccn12,0
CCN(C(=O)CSc1nc(-c2ccccc2)no1)c1ccccc1,3.2µM
SMILES,Pf Dd2 growth
CNC(=O)[C@@H]1CN(C(=O)c2occc2C)C[C@H]1COC,0
Clc1ccc(-c2cnc([C@@H]3COCCN3C3CCOCC3)[nH]2)cc1,0
C=CCNC(=O)CCc1ccc2c(c1)CN(C(=O)NCC)CCO2,0
CC1=NOC2(CCN(C(=O)c3ccc(F)cc3)CC2)C1,0
CN(CCC1CCOCC1)Cc1ccccc1OCC(O)CN1CCSCC1 (centres undefined),0
Cc1ccc(-n2cccn2)c(-c2nccn2-c2ccc(C(N)=O)cc2)c1,0

# Source: PubChem BioAssay
